m5-HT2A agonist: agonists of mouse serotonin 5-HT2A receptor (HTR2A). AID 624169. CHO-K1 mHTR2A beta-arrestin complementation, luminescence; percent of 30 µM serotonin response. activation, % at 7.6 µM. 360,000 compounds, 0.66% hits;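 active = activation above a run cutoff, the mean activation of all tested compounds plus 3 SD, cut at about 14% in these data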;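 note: 0% = plate median of compound wells and 100% = 30 µM serotonin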
LANA-H2A inh: blocks KSHV LANA binding to histone H2A/H2B. Q9QR71. AID 2629. 320,000 compounds, 0.6% hits. cell-free LANA-H2A/H2B peptide, fluorescence polarization. inhibition, % (no concentration beside the values); in the data active = inhibition mostly above about 10%, no sharp cut-off; inactive = mostly below about 6.7%
TLR4 MyD88 comp: blocks binding of human TLR4 to MyD88. AID 861. HeLa CL3-4 TLR4/MyD88 BLA complementation, FRET ratio. O00206+Q99836. 200,000 compounds, 0.18% hits. inhibition, % at 8.4 µM; in the data active = inhibition above about 25%;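 note: 0% = vehicle and 100% = reference inhibitor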
NOD2-RIPK2 inh: inhibitors of human NOD2-RIPK2 interaction | CHO BLA complementation NOD2-RIPK2, CCF4 ratio | 360,000 compounds, 0.38% hits | inhibition, % at 4.98 µM | O43353; in the data active = inhibition above about 21%;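 note: 0% = vehicle only and 100% = reference blocker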
Target sequence (O43353 whole entry, looked up): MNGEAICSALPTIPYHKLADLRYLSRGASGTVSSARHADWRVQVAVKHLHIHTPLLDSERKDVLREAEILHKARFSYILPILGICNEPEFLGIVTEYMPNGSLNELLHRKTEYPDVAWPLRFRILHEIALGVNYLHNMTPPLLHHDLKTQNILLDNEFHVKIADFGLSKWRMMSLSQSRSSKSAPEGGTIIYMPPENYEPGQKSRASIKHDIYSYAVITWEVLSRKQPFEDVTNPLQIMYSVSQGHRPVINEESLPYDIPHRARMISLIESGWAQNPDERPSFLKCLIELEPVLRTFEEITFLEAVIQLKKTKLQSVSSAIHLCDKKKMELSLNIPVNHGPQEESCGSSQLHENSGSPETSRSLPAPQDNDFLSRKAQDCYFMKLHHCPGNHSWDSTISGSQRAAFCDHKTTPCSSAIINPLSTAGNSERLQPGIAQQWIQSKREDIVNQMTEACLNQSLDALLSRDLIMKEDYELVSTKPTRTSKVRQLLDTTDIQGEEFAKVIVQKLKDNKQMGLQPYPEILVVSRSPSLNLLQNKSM
TLR9-MyD88 inh: TLR9-MyD88 interaction inhibition | Q9NR96+Q99836 | CHO BLA complementation TLR9-MyD88, CCF4 FRET ratio | inhibition, % at 4.98 µM | 340,000 compounds, 0.21% hits;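 active = inhibition above the mean over all tested compounds plus 3 SD, cut at about 21% in these data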;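 note: 0% = DMSO only wells and 100% = clavulanate BLA inhibitor control wells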
Rtt109 Vps75: C. albicans Rtt109 histone acetyltransferase inhibition; purified Rtt109/Vps75, ThioGlo CoA-SH fluorescence, 4 h; Q5AAJ8; 330,000 compounds, 0.16% hits; AID 540336; inhibition, % at 34.9 µM;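 active = inhibition of at least 50% in every replicate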
Starred values were filed as active, the others as inactive; ? = inconclusive; · = no result given; + = active, no number; ! = not active in a repeat. The list is not random: actives were taken first. Their share in the collection is about 1.8%.

SMILES	m5-HT2A agonist	LANA-H2A inh	TLR4 MyD88 comp	NOD2-RIPK2 inh	TLR9-MyD88 inh	Rtt109 Vps75
N#Cc1cc2c([nH]c1=O)CCCC2	2	9.1*	·	-6	-4	-4
C=CCNC(=O)c1ccsc1N	3	·	·	-10	·	·
O=C1CC(c2ccc(F)cc2)CC(O)=C1C=NCCN1CCNCC1 (stereo unspecified)	-1	17*	3	4	0	·
CCOC(=O)C1=C(c2ccccc2)N=c2s/c(=C\c3cc(OC)c(OC)c(OC)c3)c(=O)n2C1c1cccs1 (stereo unspecified)	3	1	24	11	22*	6
COCCCNC1=C(C#N)C(=O)NC2(CCCC2)S1	-4	·	·	-2	5	·
Cc1noc(C)c1NC(=O)Nc1ccc2c(c1)C(=O)N([C@H](C)CO)C[C@H](C)[C@H](CN(C)C)O2	4	46*	·	-1	4	-15
COc1cc(OC)cc(-c2cc3ccccc3c(=O)o2)c1	-3	70*	·	-1	-7	-6
O=C(CCCN1C(=O)c2cccnc2C1=O)Nc1ccccc1F	3	-1	-3	-4	6	5
O=C1NC[C@@H](CCCCN2C[C@H](Cc3ccc(O)cc3)N(CCc3ccc(O)cc3)C(=O)C2=O)N(CCc2ccc(O)cc2)C1=O	0	·	·	-9	·	·
O=C(Nc1nnc([C@@H]2C[C@H](O)[C@@H](CO)O2)s1)c1c(F)cccc1F	6	·	·	-8	·	·
CCOc1ccc(N(CC(=O)NC2CCCCC2)C(=O)CNC(=O)c2ccco2)cc1	-3	26*	-2	3	-2	4
CNCCC(Oc1ccc(C(F)(F)F)cc1)c1ccccc1 (stereo unspecified)	-10	13*	3	-2	-8	0
CCN(C(=O)CN1CCCCC1)c1c(N)n(Cc2ccccc2)c(=O)[nH]c1=O	-7	1	·	-2	-1	1
COc1cccc2c1C(=O)c1c(O)c3c(c(O)c1C2=O)C[C@@](O)(C(=O)CO)C[C@@H]3O[C@H]1C[C@H](N)[C@@H](O)[C@H](C)O1	-2	27*	·	-9	-10	44
COc1cc(NC(=O)c2cc3ccccc3cc2O)c(OC)cc1Cl	21*	-2	·	18	6	5
CCCCNC(=O)C1(C)CCCCN1Cc1ccc2ccccc2c1 (stereo unspecified)	-4	·	·	-5	·	·
O=C(CCNC(=O)c1ccccc1Cl)NCC1COc2ccccc2O1 (stereo unspecified)	8	·	·	2	11	1
CCCCCCCCCCCCCCCCn1cc[n+](C)c1	-6	3	2	-3	2	95*
CCN1C(=O)S/C(=C/c2c(OCc3ccc(C(=O)O)cc3)ccc3ccccc23)C1=O	2	119*	8	-10	1	16
CCOC(=O)C1=C(c2ccccc2)N=c2s/c(=C\c3ccco3)c(=O)n2C1c1cccs1 (stereo unspecified)	-2	-1	4	-1	6	-6
Cc1ccc(C(=O)NCCCNC(=O)COc2ccc(C)c(C)c2)cn1	5	18	·	-10	4	55*
Cc1ccc2oc(=O)c(/C=C(\O)c3ccco3)nc2c1	-5	4.3*	·	-13	3	6
C[C@H]1CN([C@@H](C)CO)C(=O)c2cccc(NC(=O)Nc3ccc(C(F)(F)F)cc3)c2O[C@@H]1CN(C)S(=O)(=O)c1ccc(Cl)cc1	-6	15*	·	3	-1	4
Cc1cc(C)nc(N2CCCC(C(=O)NCc3cccc(C(F)(F)F)c3)C2)n1 (stereo unspecified)	2	2	-8	-3	-5	3
Cc1ccc(S(=O)(=O)N2C[C@]3(O)C[C@@H]4C(=O)N(c5ccccc5)C(=O)[C@@H]4C[C@]3(OC(=O)Nc3cccs3)C2)cc1	-1	·	·	4	5	·
SMILES	m5-HT2A agonist	LANA-H2A inh	TLR4 MyD88 comp	NOD2-RIPK2 inh	TLR9-MyD88 inh	Rtt109 Vps75
COc1cccc2c1C(=O)c1c(O)c3c(c(O)c1C2=O)C[C@@](O)(C(C)=O)C[C@@H]3O[C@H]1C[C@H](N)[C@H](O)[C@H](C)O1	0	·	11	-11	7	?
C[C@H](CO)N1C[C@H](C)[C@@H](CN(C)S(=O)(=O)c2ccc(F)cc2)Oc2c(NC(=O)Nc3ccc(C(F)(F)F)cc3)cccc2C1=O	1	-3	·	-9	-6	-11
CCSS(=O)(=O)c1cccc2cccnc12	-4	0	·	5	·	154*
CCCCN(C=O)c1c(CC)nc2ccc(C(=O)NCCCn3ccnc3)cn12	-4	·	·	5	·	·
CN(CC1COCCO1)C(=O)c1cc(COc2c(F)cccc2F)on1 (stereo unspecified)	-3	116*	·	-2	4	20
O=C(Nc1ccc(Cl)c(Cl)c1)c1ccc(Cl)c(Cl)c1	0	0	·	-6	5	-1
COC(=O)c1ccccc1NC1CC(=O)N(c2c(C)cccc2C)C1=O (stereo unspecified)	-1	96*	7	-2	-3	-24
O=C(N/N=C\c1c(O)ccc2ccccc12)c1ccc(S(=O)(=O)N2CCCCC2)cc1	1	24*	-2	-7	-2	-7
Cc1ccc(NC(=O)CC2OC(=O)c3ccccc32)cc1S(=O)(=O)N1CCCCCC1 (stereo unspecified)	8	11*	·	-5	3	6
O=C(NCc1cccc(C(F)(F)F)c1)C1CCCN(c2ncccn2)C1 (stereo unspecified)	-1	131*	4	-3	11	-2
CCn1c(C)c(CS(=O)(=O)c2ccccc2)[nH]c1=O	1	3	-10	6	-12	119*
CCCNC(=O)C1(C)CCN(C(=O)c2oc3ccccc3c2C)C1 (stereo unspecified)	2	·	·	3	·	·
CC(C)C[C@H]1COc2cccc(N3CCC[C@H]3CO)c2S(=O)(=O)N1	-1	·	·	-7	·	·
O=c1[nH]c(CS(=O)(=O)c2ccccc2)nc2ccccc12	-1	5	5	-6	1	-6
O=C(Nc1ccc(N2CCCC2)cc1)C(Cl)c1ccccc1 (stereo unspecified)	2	28*	0	-12	0	13
O=C(O)CCS(=O)(=O)c1cccc2cccnc12	2	1	-4	6	7	·
CC1Sc2ccccc2N(CC(=O)N(C(C)C)C(C)C)C1=O (stereo unspecified)	8	2	-3	-10	-9	51*
O=C(C(=O)N(C1CCCCC1)C1CCCCC1)c1ccccc1	2	·	·	1	·	·
COc1ccc2nc(NC(=O)CSC(C)C(=O)Nc3cc(C)on3)sc2c1 (stereo unspecified)	5	17*	·	-7	9	2
Nc1sc2c(c1C(=O)NC1CCS(=O)(=O)C1)CCCC2 (stereo unspecified)	22*	-1	4	-10	-2	3
O=C(NC(CO)Cc1ccc([N+](=O)[O-])cc1)C(Cl)Cl (stereo unspecified)	-4	22*	4	8	-3	17
COC(=O)c1ccc2nc(-c3cccc(Br)c3)c(Cc3ccsc3)n2c1	7	·	·	-5	·	·
